Sampled rows, rich in hits. Any-hit rate of the full collection: about 3.3%.
PNC inhibitor: perinucleolar compartment assembly inhibition; PC3M PTB-GFP, PNC prevalence imaging, 16 h; active compounds read low; activity change (PNC), negative = inhibition, % at 10 µM; 140,000 compounds, 3.1% hits;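 active means readout at or below -70, meaning at least 70% loss of cells showing the perinucleolar compartment, a nuclear body marking cancer cells; inconclusive means readout between -30 and a set limit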;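 further: plate controls were DMSO wells for no effect and camptothecin positive control wells for full effect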
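Compounds are pinned in duplicate onto adhered PC3M cells stably expressing GFP-tagged PTB and incubated 16 h at 37 C. Cells are then fixed, nuclei stained with Hoechst, and PNC-positive cells counted.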
HTT ATP protect: Huntington cell model cytoprotection by ATP luminescence; PC12 HTT-Q103 induced, cytoprotection, ATP luminescence, 40 h; Potency, µM (highest dose often 56.4 µM), for inactives: cytoprotection (ATP increase), most hits filed as activators; 230,000 compounds, 0.14% hits; AID 1471; further: potency means the concentration at half of the fitted maximal effect; % of control where 0% means no effect; nearly all actives have a fitted effect of over 45% in size
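Quantitative HTS on tebufenozide-induced (100 nM) PC12 cells expressing HTTQ103 exon 1–GFP; compounds tested as a concentration series; survival measured via cellular ATP.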
12-hLO inh: inhibitors of human 12-lipoxygenase (ALOX12). 150,000 compounds, 0.12% hits. AID 1452. Potency, µM (top dose mostly 57.1 µM), inactives show at the highest dose activity change, negative = inhibition, most hits filed as inhibitors. P18054. purified 12-hLO, xylenol orange hydroperoxide absorbance; further: potency means the concentration at half of the fitted maximal effect; on the % scale 0 is the no-effect control and ±100 the full control effect; nearly all actives have a fitted effect of over 55% in size
Target sequence (P18054 whole entry, looked up): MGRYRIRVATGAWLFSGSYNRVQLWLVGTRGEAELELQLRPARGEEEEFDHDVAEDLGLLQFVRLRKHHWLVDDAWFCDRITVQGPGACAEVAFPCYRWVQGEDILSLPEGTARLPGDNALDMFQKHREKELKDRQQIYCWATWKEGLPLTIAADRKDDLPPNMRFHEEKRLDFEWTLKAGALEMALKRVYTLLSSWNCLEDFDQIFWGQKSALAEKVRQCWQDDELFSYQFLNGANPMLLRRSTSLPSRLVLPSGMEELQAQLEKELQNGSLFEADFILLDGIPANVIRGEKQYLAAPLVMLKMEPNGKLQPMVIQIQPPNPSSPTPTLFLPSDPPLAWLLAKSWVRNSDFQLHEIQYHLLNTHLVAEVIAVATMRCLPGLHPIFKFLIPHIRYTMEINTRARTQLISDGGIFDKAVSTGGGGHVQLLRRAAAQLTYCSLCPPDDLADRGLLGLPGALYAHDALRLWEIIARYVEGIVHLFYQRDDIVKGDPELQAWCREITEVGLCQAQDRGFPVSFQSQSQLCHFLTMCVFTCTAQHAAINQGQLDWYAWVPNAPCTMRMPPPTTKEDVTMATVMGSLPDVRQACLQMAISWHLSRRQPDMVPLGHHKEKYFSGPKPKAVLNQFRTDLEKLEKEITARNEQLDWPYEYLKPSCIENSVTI
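Hydroperoxide formation by human 12-lipoxygenase from 40 uM arachidonic acid was followed colorimetrically via ferric-xylenol orange complex, using the 573/405 nm absorbance ratio. Enzyme concentration was 150 nM, with 30 min reaction at room temperature.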
NPSR antag: blocks cAMP signaling of the human neuropeptide S receptor; 220,000 compounds, 1% hits; AID 1461; Q6W5P4; CHO-NPSR cells, cAMP TR-FRET, antagonist mode; Potency, µM (highest dose often 38.3 µM), inactives show top-dose activity change, negative = inhibition, actives largely listed as inhibitors; further: potency means the concentration at half of the fitted maximal effect; on the % scale 0 is the no-effect control and ±100 the full control effect; nearly all actives have a fitted effect of over 50% in size
HTT aggregate: mutant huntingtin aggregation inhibition; PC12 HttQ103-GFP aggregates, Acumen cytometry, 40 h; 220,000 compounds, 1.1% hits; Potency, µM (titrated, usually from 46.1 µM), inactives show at the highest dose activity change, negative = inhibition, usual class: inhibitors; further: potency means the concentration at half of the fitted maximal effect; on the % scale 0 is the no-effect control and ±100 the full control effect; nearly all actives have a fitted effect of over 60% in size
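Quantitative HTS on tebufenozide-induced (100 nM) PC12 cells stably expressing polyQ103 Huntingtin exon 1–GFP. Reduction of bright GFP aggregates, detected by laser scanning cytometry after lysis, identified actives across the titration.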
IMPase inh: membrane-permeable compound that blocks inositol monophosphatase; P97697; CHO-M1 cells, IP1 accumulation, HTRF TR-FRET ratio; inhibition (IP1 accumulation), % at 46.1 µM; 120,000 tested, under 10 active; AID 901; active means well fitted curve in the direction sought with a large enough effect in the signal ratio, not every such curve was filed as active; inconclusive means small, poorly fitted or top-dose-only effect, or a change in a side signal; inactive means no such curve, though single readings can be large or run the other way; the % refers to the signal ratio;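 further: cells stimulated with carbachol in lithium chloride buffer; plate controls were DMSO basal wells for no effect and reference inhibitor wells for full effect; higher means more IMPase inhibition seen as more IP1 and lower FRET ratio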
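Seeded CHO-M1 cells were dosed with compound at up to 46 uM, stimulated with carbachol for 30 min, then lysed in IP-One detection reagents. Higher IP1 lowers the TR-FRET signal.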
The depositor's hits bear a star; ? = inconclusive; · = no result shown; [ ] = dose if it differs, or a comment. Unless noted, the call rests on the fitted dose curve; in most records, active means well fitted curve in the direction sought with a large enough effect; inconclusive means small, poorly fitted or top-dose-only effect, or another doubt; inactive means no such curve, though single readings can be large; an effect the other way counts as inactive or inconclusive.

SMILES	PNC inhibitor	HTT ATP protect	12-hLO inh	NPSR antag	HTT aggregate	IMPase inh
Cc1ccc(Nc2nc3nonc3[nH]c2=O)cc1Cl	·	-122%	·	-9%	22µM*	·
CNc1ncnc2c1ncn2[C@H]1C[C@H](O)[C@@H](CO)O1	·	-7%	·	·	·	·
Cc1ccc2nc(-c3ccc(SCC(=O)Nc4nc(C)cs4)nc3)[nH]c2c1	65	?	-2%	3%	20%	18
Cc1csc(NC(=O)C2C3C=CC(C3)C2C(=O)O)n1 (stereo not drawn)	-27	-13%	8%	-4%[46.1 µM]	12%[9.22 µM]	2
CCN1CCS/C1=C/C=C/C1=[N+](CC)CCS1	-21	-25%[10 µM]	-3%	-21%	0.5µM*	·
O=S(=O)(Nc1cc(Sc2cccc3cccnc23)c(O)c2ccccc12)c1ccccc1	-103*	·	-5%	-6%	?	·
COc1ccc(-c2c[n+](CC(=O)OC3CC(C)CCC3C(C)C)c3n2CCC3)cc1 (stereo not drawn)	·	-30%[10 µM]	·	-43%	10µM*	·
CC1=NOC(=O)/C1=C/c1ccc(-c2ccc(Cl)cc2)o1	-29	-91%	?	?	?	2
COc1cccc(-c2nnc3n2N=C(c2cc(OC)ccc2OC)CS3)c1	-1	-64%	-4%	?	-8%	5
CC(=O)n1nc(-c2ccccc2)nc1NCc1ccc(F)cc1	?	-7%	-2%	-20%[46.1 µM]	-16%	10
N#C/C(=C\c1ccccc1)C(=O)OCC(=O)N1CCCC1	·	22%[10 µM]	·	8%	0%	·
COc1cccc(NC(=O)CSc2nnc3scc(-c4ccc(Cl)cc4)n23)c1	·	·	·	·	·	2
COc1ccc(O[C@H]2C=C[C@@H](c3ccccc3)O[C@@H]2CO/N=C\[C@@H](C)[C@H](OCc2ccccc2)C(C)C)cc1	·	-54%[10 µM]	·	·	·	·
S=C(Nc1ccccc1)Nc1nc2ccccc2n1CCOc1ccccc1	-10	-117%	20µM*	-26%[46.1 µM]	?	5
O=C(NCCc1ccc(Cl)cc1)Nc1cccc(Cl)c1	72	-83%	-18%	-9%[46.1 µM]	8.9µM*	9
O=C(Cn1[nH]c(=O)c2ccccc2c1=O)OCC(=O)N1CCCc2ccccc21	-97*	21%[10 µM]	-2%	-5%[46.1 µM]	11%	6
Cc1ccc(C(=O)NN2C(=O)CSC2=S)cc1	-84*	·	-6%	13%	1%	·
CC1CCc2nn(CC(=O)NCCCN3CCOCC3)cc2C1 (stereo not drawn)	-29	-5%	1%	4%[46.1 µM]	10%	-1
O=C(O)c1ccc(NCCC2=CCCCC2)c([N+](=O)[O-])c1	·	-59%	·	-19%	-16%	·
CCCc1sc(N/N=C/c2ccccn2)nc1-c1ccc(F)cc1	-4	-32%[10 µM]	2%	10µM*	?	?
CSc1ccc(CN2CCN(C(=O)c3ccc([N+](=O)[O-])cc3)CC2)cc1	·	·	·	1%	·	·
COc1cccc(/C=N/NC(=O)Cn2nc(C)c([N+](=O)[O-])c2C)c1O	26	22%[10 µM]	-15%	3%[46.1 µM]	2.8µM*	-6
Nc1c(O)ccc2c1C(=O)c1ccccc1C2=O	-21	-2%[10 µM]	-8%	10µM*	3%	?
COc1ccc(/C(C#N)=C/c2c(-c3ccc(Cl)cc3)nc3c(C)cccn23)cc1	4	13%	-2%	?	2%	2
NC1=NC(c2ccc(F)cc2)n2c(nc3ccccc32)N1 (stereo not drawn)	19	8%	-1%	-7%[46.1 µM]	-3%	-3
COc1ccccc1N1CCN(C(=O)c2cc3cc(Br)ccc3oc2=O)CC1	-22	-3%	2%	-8%[46.1 µM]	3%	4
O=C(NC(Cc1c[nH]c2ccccc12)C(=O)Nc1ccc(OC(F)(F)F)cc1)c1cccs1 (stereo not drawn)	-113*	10%[10 µM]	0%	-37%	?	·
Cc1nc(NCCO)c2nnn(Cc3ccccc3F)c2n1	-93*	-7%[10 µM]	2%	-2%[46.1 µM]	-12%	-4
C[C@@](N)(/C=C\c1ccccc1)C(=O)O	·	-13%[10 µM]	-5%[11.4 µM]	·	·	·
Cc1sccc1C1C(C#N)=C(N)SC(N)=C1C#N	19	5%[1.9 µM]	-25%	27%[46.1 µM]	13%	?

Bioassay records from PubChem.
